Assay [1] deals with TRPC4 beta (transient receptor potential cation channel C4), mouse. The experiment in a line: activators of mouse TRPC4 channel, confirmation, cell-based, Fluo4 calcium, HEK293 TRPC4beta/mu-opioid, duplicates, 10 µM (AID 2426;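 active means fluorescence ratio normalized to control raised more than 50% in primary screen plus both repeat runs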). The following applies: Fluo4 calcium fluorescence, at 10 µM; hits give high values.
For assay [2], the system named is transient receptor potential cation channel C4 beta (TRPC4), mouse. The experiment in a line: activators of mouse TRPC4 channel, confirmation, cell-based, second round, Fluo4, HEK293 TRPC4beta/mu-opioid, 1 µM (AID 2461;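 active means primary screen active and over 50% activation in each of two duplicate runs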). The following applies: Fluo4 calcium fluorescence, at 1 µM; hits give high values.
In assay [3] the test system is TRPC4 (transient receptor potential cation channel C4 beta), mouse. The experiment in a line: positive allosteric modulators of mouse TRPC4, confirmation, cell-based, second round, Fluo-4, HEK293 TRPC4beta/mu-opioid, 1 µM (AID 2554;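 active means primary screen hit whose fluorescence ratio, in both repeats, exceeds the weak agonist control mean by 3 SD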). The following applies: DAMGO EC20, Fluo-4 calcium flux, at 1 µM; hits give high values.
Assay [4] has as its system TRPC4 beta (transient receptor potential cation channel C4), mouse. The experiment in a line: positive allosteric modulators of mouse TRPC4, confirmation, cell-based, Fluo-4, HEK293 TRPC4beta/mu-opioid (AID 2555;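 active means primary screen hit whose calcium fluorescence ratio, in both repeats, exceeds the weak agonist control mean by 3 SD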). Conditions: DAMGO EC20, Fluo-4 calcium flux, at 10 µM; hits give high values.
Assay [5] deals with Short transient receptor potential channel 4 (Mus musculus) (UniProt Q9QUQ5). The experiment in a line: inhibitors of mouse TRPC4 channel, confirmation, cell-based, Fluo4, HEK293 TRPC4beta/mu-opioid (AID 2636;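 active means calcium signal cut by more than 3 SD below the full-agonist control yet still positive, in both repeats and the earlier primary screen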). Conditions: DAMGO, Fluo4 calcium flux, at 10 µM; hits give high values.
Sequence of Short transient receptor potential channel 4 (Mus musculus) (Q9QUQ5 whole entry, looked up): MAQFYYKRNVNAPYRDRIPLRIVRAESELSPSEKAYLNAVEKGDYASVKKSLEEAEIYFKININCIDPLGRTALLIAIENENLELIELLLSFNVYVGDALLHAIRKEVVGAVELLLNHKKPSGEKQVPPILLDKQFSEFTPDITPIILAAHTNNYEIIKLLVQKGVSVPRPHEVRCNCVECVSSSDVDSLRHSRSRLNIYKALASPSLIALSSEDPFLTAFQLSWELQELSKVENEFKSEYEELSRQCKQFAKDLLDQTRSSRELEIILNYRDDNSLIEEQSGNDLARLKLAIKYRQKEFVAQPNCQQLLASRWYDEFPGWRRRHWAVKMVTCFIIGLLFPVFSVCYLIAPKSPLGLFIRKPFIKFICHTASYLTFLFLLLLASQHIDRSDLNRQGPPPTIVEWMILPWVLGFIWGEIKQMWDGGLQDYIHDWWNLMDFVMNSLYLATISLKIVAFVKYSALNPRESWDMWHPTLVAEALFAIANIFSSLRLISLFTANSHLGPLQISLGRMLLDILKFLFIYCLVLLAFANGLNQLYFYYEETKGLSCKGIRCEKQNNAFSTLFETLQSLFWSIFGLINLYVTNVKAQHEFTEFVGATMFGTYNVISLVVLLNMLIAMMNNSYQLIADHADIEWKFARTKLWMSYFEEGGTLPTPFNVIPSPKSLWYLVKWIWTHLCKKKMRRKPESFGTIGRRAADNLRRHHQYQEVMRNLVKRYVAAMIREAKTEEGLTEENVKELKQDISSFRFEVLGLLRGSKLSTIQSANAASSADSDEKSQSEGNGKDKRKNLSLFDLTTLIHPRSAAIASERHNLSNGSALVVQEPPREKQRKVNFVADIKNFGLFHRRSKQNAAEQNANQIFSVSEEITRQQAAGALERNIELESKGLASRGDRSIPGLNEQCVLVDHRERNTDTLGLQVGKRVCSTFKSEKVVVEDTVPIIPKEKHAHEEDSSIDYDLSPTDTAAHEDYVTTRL
Assay [6] shares this target. In words: inhibitors of mouse TRPC4 channel, confirmation, cell-based, second round, Fluo4, HEK293 TRPC4beta/mu-opioid, 1 µM (AID 2637;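 active means calcium signal ratio cut to more than 3 SD under the fully stimulated control mean yet still positive, in both repeats and the primary screen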;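 on inhibition: percent of integrated ratio relative to wells lacking test compound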). The following applies: Fluo4 calcium flux, DAMGO, at 1 µM; hits give high values.
The target is the same in assay [7]. The experiment in a line: mouse TRPC4 channel activators, dose response, cell-based, HEK293 TRPC4/mu-opioid, Fluo-4 calcium (AID 434937;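 active means primary screen activator hit with a dose response curve and TRPC4 channel activation at any tested dose; inactive means no activation, no dose response, or not a primary hit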).
Assay [8] shares this target. The experiment in a line: TRPC4 positive allosteric modulators, dose response, cell-based, HEK293 TRPC4/mu-opioid, Fluo-4 calcium, EC20 DAMGO (AID 434941;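 active means earlier screen potentiator hit that boosts the TRPC4 ion channel at some dose, with a dose response; inactive means no potentiation, no dose response, or not a prior hit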;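 further: calcium entry triggered by an EC20 dose of DAMGO at the co-expressed mu-opioid receptor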).
For assay [9], the target named is Short transient receptor potential channel 6 (Mus musculus) (UniProt Q61143). The experiment in a line: inhibition of mouse TRPC6 channel, confirmation, selectivity assay for TRPC4 inhibitor project, cell-based, HEK293, membrane potential dye, duplicate (AID 434948;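 active means active in primary screen and both duplicates, each dropping signal beyond three positive-control SD with fluorescence still positive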). Conditions: HEK293 TRPC6, membrane potential dye fluorescence, at 10 µM, stimulated with maximal-effect acetylcholine; hits give high values.
Sequence of Short transient receptor potential channel 6 (Mus musculus) (Q61143 whole entry, looked up): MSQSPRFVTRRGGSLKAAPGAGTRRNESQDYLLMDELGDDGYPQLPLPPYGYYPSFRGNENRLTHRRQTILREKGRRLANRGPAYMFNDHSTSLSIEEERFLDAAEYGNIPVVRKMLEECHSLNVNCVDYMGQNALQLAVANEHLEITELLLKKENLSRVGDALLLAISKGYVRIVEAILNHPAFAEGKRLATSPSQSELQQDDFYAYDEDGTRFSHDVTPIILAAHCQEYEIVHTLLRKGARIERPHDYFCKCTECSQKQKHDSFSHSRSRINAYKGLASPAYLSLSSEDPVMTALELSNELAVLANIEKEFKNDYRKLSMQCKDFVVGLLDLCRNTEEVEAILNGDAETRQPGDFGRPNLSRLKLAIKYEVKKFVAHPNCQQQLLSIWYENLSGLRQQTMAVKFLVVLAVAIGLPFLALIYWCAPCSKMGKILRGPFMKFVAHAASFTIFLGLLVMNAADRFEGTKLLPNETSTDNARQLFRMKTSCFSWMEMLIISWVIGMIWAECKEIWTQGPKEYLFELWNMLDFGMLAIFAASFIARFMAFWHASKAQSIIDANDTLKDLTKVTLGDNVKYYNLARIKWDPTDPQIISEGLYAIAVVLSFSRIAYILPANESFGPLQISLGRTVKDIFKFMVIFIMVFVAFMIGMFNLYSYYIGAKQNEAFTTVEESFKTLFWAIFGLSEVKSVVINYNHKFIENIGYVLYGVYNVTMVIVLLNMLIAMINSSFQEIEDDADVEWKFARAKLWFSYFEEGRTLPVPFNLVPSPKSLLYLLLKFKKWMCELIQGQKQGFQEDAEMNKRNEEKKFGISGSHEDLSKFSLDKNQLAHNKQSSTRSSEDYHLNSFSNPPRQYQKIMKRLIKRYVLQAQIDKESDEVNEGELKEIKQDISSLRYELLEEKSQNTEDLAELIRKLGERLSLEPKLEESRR

The target is the same in assay [10]. In words: activation of mouse TRPC6 channel, confirmation, selectivity assay for TRPC4 activator project, cell-based, HEK293, membrane potential dye, duplicate (AID 434950;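 active means membrane potential signal rise above negative control mean plus 3 SD in both duplicates, also active in the earlier TRPC4 screen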). Conditions: HEK293 TRPC6, membrane potential fluorescence, at 10 µM; hits give high values.
The target is the same in assay [11]. In words: TRPC6 potentiation by TRPC4 potentiator hits, confirmation, selectivity assay for TRPC4 potentiator project, HEK293 cells, membrane potential dye, duplicate (AID 434952). The following applies: HEK293 TRPC6, membrane potential dye fluorescence, at 10 µM, maximal acetylcholine added after compound; hits give high values.
For assay [12], the target named is Short transient receptor potential channel 4 (Mus musculus) (UniProt Q9QUQ5). The experiment in a line: calcium flux activators in TRPC4/5HT1a cells, counter-screen for TRPC4 activator project, cell-based, second counter screen, HEK293 TRPC4/5HT1a, Fluo-4 (AID 434977;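 active means calcium signal rise above buffer-control mean plus 5 SD in both duplicates, and also a hit in the primary screen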). The following applies: Fluo-4 calcium flux, at 10 µM; hits give high values.
Assay [13] is described as follows: calcium flux inhibitors in TRPC4/5HT1a cells, confirmation, counter-screen for TRPC4 inhibitor project, cell-based, second counter screen, HEK293 TRPC4/5HT1a, Fluo-4 (AID 434978;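 active means primary screen active whose calcium signal fell more than 3 SD beyond the full-serotonin control mean in both duplicate plates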;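 on outcome: serotonin given first at submaximal then at maximal dose after compound preincubation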). Conditions: Fluo-4 calcium flux, at 10 µM, serotonin added to trigger calcium flux; hits give high values.
In assay [14] the test system is TRPC4 (mouse), co-expressed with 5HT1a in HEK293. The experiment in a line: calcium flux potentiators in TRPC4/5HT1a cells, confirmation, counter-screen for TRPC4 potentiator project, cell-based, second counter screen, HEK293 TRPC4/5HT1a, Fluo-4 (AID 434979;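 active means signal rise over 3 SD above mean of control wells given weak agonist, in both repeats and first screen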). The following applies: Fluo-4 calcium flux, at 10 µM, serotonin added at its EC20 dose; hits give high values.

The nature of assay [15]: calcium flux activation in mu-opioid HEK293 cells, confirmation, counter-screen for TRPC4 activator project, cell-based, HEK293 mu-opioid receptor line (AID 449723;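 active means hit in primary screen, with calcium signal over 5 SD above buffer well mean in both duplicates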;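 further: counter screen cells carry the mu-opioid receptor alone and lack TRPC4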). Conditions: Fluo-4 calcium fluorescence, at 10 µM; hits give high values.
Assay [16] is described as follows: calcium flux enhancement in mu-opioid HEK293 cells, confirmation, counter-screen for TRPC4 allosteric potentiator project, cell-based, HEK293 mu-opioid receptor line (AID 449724;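 active means calcium signal rise more than 3 SD above the low-dose agonist control mean, in both duplicate plates and the primary screen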;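 further: HEK293 cells carrying mu-opioid receptor only with no TRPC4 channel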). Conditions: Fluo-4 calcium flux, at 10 µM, compound added before EC20 DAMGO stimulus; hits give high values.

The source of these data is PubChem BioAssay.

For some of these results: Measured potencies and affinities stand elsewhere. Activity calls are given as the source filed them.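 How the source made its calls, unless noted: active means compound raising the membrane signal above positive-control mean plus 3 SD in both repeats, and a primary screen hit; inactive means the rest.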

Turning to `O=C(O)CN1C(c2ccccc2O)Nc2ccc(Br)cc2C1c1ccccc1` (stereo unspecified), the outcome in [1], in assay [2], in assay [3], in assay [4], in assay [7] and in assay [8] was inactive. Besides, the compound was called inactive in [9], in assay [10], in [11], in [12], in assay [14] and in assay [15]. Moreover, the outcome in assay [16] was inactive. Also, the values for the inhibition in assay [5], in [6] and in assay [13] were 96% (active), 45% (active) and 13.5% (active), respectively.
Turning to `c1csc(-c2nc(NCC3CCCO3)c3ccccc3n2)c1` (stereo unspecified), the result in [1], in [2], in [3], in [4], in assay [6] and in assay [7] was inactive. The result in assay [8], in assay [9], in [10], in assay [11], in [12] and in [14] was inactive. Also, the outcome in assay [15] and in [16] was inactive. Further, the inhibition in assay [5] is 79% (active); in assay [13], 28% (active).
In the case of `NC(=O)c1nsc(C(=O)N(Cc2ccccc2Cl)C(C(=O)NCC2CCCO2)c2ccc(O)cc2)c1N` (stereo unspecified), the result in [1], in [2], in assay [3], in [4], in [6] and in assay [7] was inactive. Moreover, the outcome in assay [8], in assay [9], in assay [10], in assay [11], in assay [12] and in [14] was inactive. Further, the outcome in assay [15] and in assay [16] was inactive. Besides, the inhibition in assay [5] is 90% (active); in assay [13] it was 28.6% (active).
`CCCn1nc([N+](=O)[O-])c(C(C#N)c2nc3ccccc3o2)c(Cl)c1=O` (stereo unspecified): the result in assay [1], in assay [2], in [3], in assay [4], in [6] and in assay [7] was inactive. Also, the result in assay [8], in assay [10], in assay [11], in assay [12], in assay [14] and in assay [15] was inactive. Further, the result in assay [16] was inactive. For the same compound, the inhibition was 96% (active) in assay [5], 28% (active) in assay [9] and 39.9% (active) in [13].
Regarding `c1ccc(Cn2c(CN3CCCC3)nc3ccccc32)cc1`, the result in assay [1], in assay [2], in assay [3], in assay [4], in assay [7] and in [8] was inactive. Also, the result in assay [9], in assay [10], in [11], in assay [12], in [14] and in assay [15] was inactive. Further, the result in assay [16] was inactive. In addition, the results for the inhibition in assay [5], in assay [6] and in [13] were 96% (active), 67% (active) and 18% (active), respectively.
With `CC(C)(c1ccccc1)c1ccc(OCCCNCCO)cc1`, the outcome in assay [1], in [2], in [3], in assay [4], in assay [6] and in assay [7] was inactive. Also, the result in [8], in assay [9], in assay [10], in [11], in assay [12] and in assay [14] was inactive. Also, the result in assay [15] and in assay [16] was inactive. The values for the inhibition in [5] and in assay [13] were 79% (active) and 13.3% (active), respectively.
For `CC(C)c1ccc(S(=O)(=O)/N=C2\C=C(NS(=O)(=O)c3ccccc3)C(=O)c3ccccc32)cc1`, the result in assay [1], in [2], in [3], in assay [4], in [6] and in assay [7] was inactive. For the same compound, the result in assay [8], in [10], in assay [11], in [12], in [14] and in assay [15] was inactive. For the same compound, the result in assay [16] was inactive. For the same compound, the inhibition was 81% (active) in [5], 21.5% (active) in assay [9] and 19.2% (active) in assay [13].
In the case of `Cc1ccc2c(c1)N(C(=O)CCC(=O)Nc1ccccc1Cl)CC(C)O2` (stereo unspecified), the outcome in assay [1], in [2], in [3], in assay [4], in [6] and in assay [7] was inactive. In addition, the result in [8], in assay [9], in assay [10], in [11], in assay [12] and in assay [13] was inactive. Moreover, the outcome in assay [14], in [15] and in assay [16] was inactive. The inhibition in assay [5] is 73% (active).
Regarding `Brc1ccc(CN2C3=NCCCN3c3ccccc32)cc1`, the outcome in assay [1], in assay [2], in assay [3], in assay [4], in assay [7] and in assay [8] was inactive. The compound was called inactive in assay [9], in assay [10], in assay [11], in [12], in [14] and in assay [15]. Also, the outcome in [16] was inactive. Moreover, the figures for the inhibition in assay [5], in [6] and in assay [13] were 96% (active), 75% (active) and 9.36% (active), respectively.
As to `OC(COc1ccccc1)CN1C2=NCCCN2c2ccccc21` (stereo unspecified), the result in assay [1], in [2], in assay [3], in [4], in [6] and in [7] was inactive. Moreover, the result in assay [8], in [9], in assay [10], in assay [11], in assay [12] and in [13] was inactive. Further, the result in [14], in [15] and in assay [16] was inactive. Besides, the inhibition in assay [5] was 84% (active).
Turning to `C=CCc1ccccc1OCC(CN1CCCCC1)OC(C)=O` (stereo unspecified), the result in assay [1], in [2], in [3], in assay [4], in [7] and in [8] was inactive. Further, the result in assay [9], in assay [10], in assay [11], in assay [12], in assay [13] and in [14] was inactive. The result in assay [15] and in assay [16] was inactive. Besides, the results for the inhibition in assay [5] and in assay [6] were 74% (active) and 43% (active), respectively.
As for `CCOc1ccc2c(C)nc(NC3=NC(C)(C)C=C(C)N3)nc2c1`, the outcome in assay [1], in [2], in assay [3], in assay [4], in assay [7] and in [8] was inactive. Also, the compound was called inactive in [9], in assay [10], in assay [11], in assay [12], in assay [13] and in assay [14]. Moreover, the result in assay [15] and in [16] was inactive. The inhibition is 96% (active) in assay [5] and 37% (active) in assay [6].
With `c1ccc(COC(CN2CCCCCC2)CN2CCCCCC2)cc1`, the outcome in assay [1], in [2], in assay [3], in [4], in assay [6] and in assay [7] was inactive. Besides, the result in assay [8], in assay [9], in [10], in assay [11], in assay [12] and in assay [14] was inactive. Besides, the result in assay [15] and in assay [16] was inactive. Moreover, the results for the inhibition in assay [5] and in [13] were 93% (active) and 31.1% (active), respectively.
As to `Cc1cccc(C)c1-n1cccc1/C=C1\SC(=S)N(c2cccc(C(=O)O)c2)C1=O`, the outcome in assay [1], in assay [2], in assay [3], in assay [4], in assay [6] and in assay [7] was inactive. Also, the result in [8], in [9], in [10], in [11], in [12] and in assay [14] was inactive. Besides, the result in [15] and in [16] was inactive. Moreover, the inhibition in assay [5] was 89% (active); in assay [13], 23.2% (active).
On to `CCCn1c(=O)c2ccccc2n2c(SCCOc3ccccc3)nnc12`, for which the result in [1], in assay [2], in assay [3], in assay [4], in assay [6] and in assay [7] was inactive. For the same compound, the outcome in [8], in assay [9], in assay [10], in assay [11], in [12] and in assay [14] was inactive. The result in [15] and in assay [16] was inactive. The inhibition was 67% (active) in assay [5] and 37.4% (active) in assay [13].
On to `COc1cccc(N2CC(O)=C(c3nc4ccccc4c(=O)[nH]3)C2=N)c1`, for which the result in assay [1], in assay [2], in assay [3], in [4], in assay [7] and in [8] was inactive. Besides, the call in assay [9], in assay [10], in assay [11], in assay [12], in [14] and in assay [15] was inactive. Besides, in assay [16], the outcome was inactive. Besides, the figures for the inhibition in assay [5], in [6] and in assay [13] were 74% (active), 47% (active) and 37.5% (active), respectively.
